Measurements taken from article PMC12136788.
Where a chain is given by its changes, count along the chain named. Over roughly 24,000 sequences, “enrichment r” has its median near 0.99; the highest 2% begin near 3.7. What follows is part of a selection rich in the highest values, with near analogues and random picks from the rest.

T1: UNK ZnF1-3 (human, UniProt Q9C0B0 31-174)
T1 sequence: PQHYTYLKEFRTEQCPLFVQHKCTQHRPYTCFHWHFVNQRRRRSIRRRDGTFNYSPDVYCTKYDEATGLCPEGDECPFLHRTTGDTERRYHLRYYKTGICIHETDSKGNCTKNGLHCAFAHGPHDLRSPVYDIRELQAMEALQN

B1: chr11:6247107:6247108:+_ENSMUSG00000020456_ENSMUST00000003461|mus_mus|motif|central (ssRNA)
RNA: GGGAGUUCUACAGUCCGACGAUCAAACAUAGGUUCGUCCAUCUCAUUGUGGCCAUUUCGUCGAUAACACACCAGAUCAACGGCAACAUCCUUGUGGAAGGUGUUUCUCCACUCAGCUGCCACCUUGCAUACAUACAUGACAGCCAACAGAGGAUUGAGCAUCA
B2: chrX:41029285:41029286:+_ENSG00000124486_ENST00000378308|hu_hu|FALSE|FALSE (ssRNA)
RNA: GGGAGUUCUACAGUCCGACGAUCUGUAUGAGACCAUACCUCCAAGUCAUCAACCUGUCUGCCCUGGUUUGGAAAUCGAACUACAAAAGAGAGGUGUUUACCGCGGAAUGCUCUCGACAUAGGGAGAAUUGUUCUUUCCUCAUGCAACAGAGGAUUGAGCAUCA
B3: chr1:39494447:39494448:+_ENSG00000168653_ENST00000372967|hu_mus|hu_hu_hu_mus_False|18_38 (ssRNA)
RNA: GGGAGUUCUACAGUCCGACGAUCGCACCGAGCGGCGUUCUUAUAGGGCUGUUCUGCGCUUAGGAACAUAAAGUGCCGGUCCAGGCUGAUGCCCAGCCUUUUCUGGAUGUCAAGGAAAGGCAUGGCCCUGCAGUGCCCUUGUCACAACAGAGGAUUGAGCAUCA
B4: chr4:56294251:56294252:-_ENSG00000134852_ENST00000309964|hu_hu|FALSE|FALSE (ssRNA)
RNA: GGGAGUUCUACAGUCCGACGAUCAACAUAGCACUGAGGUAUUUUUUAUUUUUAAAAUUGAAGGAAACAAAGUCUGGAUCUAAUUAUUUUUACAUUUACAAAAACUGCUACUGCUUGGCUCUUUUGCUAUAAGUUUAGGUUCUGCAACAGAGGAUUGAGCAUCA
B5: chr1:34870196:34870197:-_ENSMUSG00000037503_ENSMUST00000047534|mus_mus|FALSE|FALSE (ssRNA)
RNA: GGGAGUUCUACAGUCCGACGAUCUGAGCCCAUCUACUCAUCAGAUUGCAUAAAAAAUUAAAACAGUAUGAAUUUACAUCUAAUUGAACUGGCUUGGGAUGGACAGUCUGCCCGUUCCUUUGUUUUGACACAUAAGUUCCAUGACAACAGAGGAUUGAGCAUCA
B6: chr1:34870196:34870197:-_ENSMUSG00000037503_ENSMUST00000047534|mus_mus|motif|central (ssRNA)
RNA: B5 RNA with U80G, A81G
B7: 54592465_54592585_3431_3pUTR_ENSMUSG00000005225_ENSMUST00000119706|mouse|control|control (ssRNA)
RNA: GGGAGUUCUACAGUCCGACGAUCUUGCUUGGCUUAAAAUUUUAUUACAAGUGUUUUUAAGAGGCAAGGUCUUGCUAUGUUGUUCAGGUUAAUCUCCAAAUCUUGGGCUCAAAUAAUACUUUACUCUCAUACUUCUGGGUAGCUCAACAGAGGAUUGAGCAUCA
B8: chr4:56294251:56294252:-_ENSG00000134852_ENST00000309964|hu_hu|motif|central (ssRNA)
RNA: B4 RNA with U80G, A81G
B9: chrX:41000244:41000245:+_ENSG00000124486_ENST00000378308|hu_mus|motif|central (ssRNA)
RNA: GGGAGUUCUACAGUCCGACGAUCUGCUUCUUUCUUCAGCUCUUCAUCAGUUAAGUUUUCUAAAAACUGUGGAACCAUUUCGGUUAUUGGAAGAAAGUACUUUUUCACUGUGUGAAGAGUAAGAAACUCAUAGCACUGUCCAAACAACAGAGGAUUGAGCAUCA
B10: chr4:17845017:17845018:+_ENSG00000109805_ENST00000514176|hu_mus|hu_hu_hu_mus_False|48_58 (ssRNA)
RNA: GGGAGUUCUACAGUCCGACGAUCGCUCUCUUAACUUGUAUCUUCAUUAAGGAACUCUGCAAGGUUAAGUUUACUUUUUCUAGUGCUGCGGUUUUGGGCUCGUCUGGGUAAUCUCAUCUUCAUUUCUGAUGGUGGUUCAUGAUCCAACAGAGGAUUGAGCAUCA
B11: chr6:114281168:114281169:-_ENSG00000196591_ENST00000368632|hu_hu|hu_hu_hu_mus_True|1_18 (ssRNA)
RNA: GGGAGUUCUACAGUCCGACGAUCUUCCAUUUUUCGGUAUAAACCAUAAUUUAGCAGCAAGUUAUGAGUCAUCCGGAUUCUAUGAGGCUUCAUGGGAUGACCCUGGCCAUAAUAAUAAUUUCCAAUAUCACCAUCAUACUAGAACAACAGAGGAUUGAGCAUCA
B12: 83260623_83262902_554_CDS_ENSMUSG00000031715_ENSMUST00000043359|mouse|control|control (ssRNA)
RNA: GGGAGUUCUACAGUCCGACGAUCUUCUUUUUGCUUUCCAGGUGAUCCAUGAUCAAAUACUUCCUCCAUCUCGGUGUCCGCGGGGCCCGAGCCCGCAGCACACGGAGCCGCGGGCGCCGCGCCGCCCUCGGGGCCGCCUUUGUUCAACAGAGGAUUGAGCAUCA
B13: chr4:86222814:86222815:+_ENSMUSG00000070934_ENSMUST00000091064|mus_mus|FALSE|FALSE (ssRNA)
RNA: GGGAGUUCUACAGUCCGACGAUCGAAUAUUAAAGACAAAUGAUGCAAAAAAAAAAAAAACACCGUAAUUCAGCAUUUUACUAAAGAGCAUUUGGCAUUAUUUCAACGCAUGAGGAGGCUGUGCUUGGGCCCAUCUACUCUUUCCAACAGAGGAUUGAGCAUCA
B14: chr6:40197388:40197389:+_ENSMUSG00000057716_ENSMUST00000061740|mus_mus|mus_mus_mus_hu_False|68_78 (ssRNA)
RNA: GGGAGUUCUACAGUCCGACGAUCGAGACACUGGGGUGGAUUUAUUCCACCUCUGUUUGCUAGCCUCUAAGAUAGAUUGUUAUUUUGGGAUUCAUGGCCUUGAAUAUCAAGAGGGAAAGGAAGAGGAUGGAAAGAGUCAAGAGUCAACAGAGGAUUGAGCAUCA
B15: 52238803_52238923_934_CDS_ENSG00000023330_ENST00000469224|human|control|control (ssRNA)
RNA: GGGAGUUCUACAGUCCGACGAUCCCCACACACCCGUGGGUGGCGACUCAUUCCUAGGUAGUCAUUACUGCACCAGACUGACACUUGCUUUUUGGUGAUGAGGGAGUCUGAAUAGUCAUCUGCCAUGGGGAAGAUGUGUGCUCGCAACAGAGGAUUGAGCAUCA
B16: 14029136_14029256_1416_CDS_ENSG00000175595_ENST00000311895|human|control|control (ssRNA)
RNA: GGGAGUUCUACAGUCCGACGAUCUUUUUUCUUUUUGAGGGUUCUUUCUUUGGUAGAAGCCCGUUCUUUGUUUUGGGGGUCUUUAGGUCUUUUGUGAGAUUUCCUAAUUCUCUUUGAACUGUCUUCCUUCCUAAAUUUCAUCCACAACAGAGGAUUGAGCAUCA
B17: 80201405_80202562_482_3pUTR_ENSMUSG00000017421_ENSMUST00000017567|mouse|control|control (ssRNA)
RNA: GGGAGUUCUACAGUCCGACGAUCCUGUGGCUGAAAGGAAGUUGAGGCUGCAGAUUCAUCAUCAUCAUAUUCAUCAGAAUCAUCUUGUUGUUUCUUUUUCUGACUCUCUUGUGUUUUCUGUUCAAGAAGUCGCCGUCUUUCAUCCAACAGAGGAUUGAGCAUCA
B18: chr6:30692278:30692279:+_ENSG00000196230_ENST00000327892|hu_hu|FALSE|FALSE (ssRNA)
RNA: GGGAGUUCUACAGUCCGACGAUCCCAGAGUGGAAAGAGAGAGGAGACAUUCAACAAACAAGUAUUUAUUGAGCGCCUACUAUGUGCCAGGCACUGUUCUAGACCCCCCCCAGAAGAAAAAACAAAAAACAAGAUAGAGGCAGCCAACAGAGGAUUGAGCAUCA
B19: chr19:7991675:7991676:-_ENSG00000104980_ENST00000595831|hu_mus|FALSE|FALSE (ssRNA)
RNA: GGGAGUUCUACAGUCCGACGAUCAUGUACAGGAAGUAAGAGCACUGAUUUAAAAACAAAAACAAAACAAAACAAAAGGACCUAAAGUGGCUUGGAAGGCAAUGCCAGUGGACUACUUAGAACAGCAGGCCAGGCCUCACCCGACAACAGAGGAUUGAGCAUCA
B20: chr19:7991675:7991676:-_ENSG00000104980_ENST00000595831|hu_mus|motif|central (ssRNA)
RNA: B19 RNA with U82G, A83G
B21: chr5:136386232:136386233:-_ENSMUSG00000051391_ENSMUST00000055808|mus_hu|FALSE|FALSE (ssRNA)
RNA: GGGAGUUCUACAGUCCGACGAUCAAGUACACAAUCGAUGGCUUGAUGUUACAUAUGGCUGUAAUGUAGAAAUACUGUAAACUGCAAUUUAGUGUUAAUACUGUCAACUAAUCAGAGACUUCGGAAAACUGGCAAGGCCUAAACCAACAGAGGAUUGAGCAUCA
B22: chr4:95690885:95690886:+_ENSMUSG00000028572_ENSMUST00000156910|mus_mus|mus_mus_mus_hu_False|1_8 (ssRNA)
RNA: GGGAGUUCUACAGUCCGACGAUCUUUAGAAAAUGUUAAAUACCAUGCUAAAAUAUUUUCAAAGGCUUAUUUUAUUUUACCAGAAGUCACAGGCAAGCAGACACUACAAGAAUAUAUGAAAAUGAAACAACAGUGUAAAAUGUACAACAGAGGAUUGAGCAUCA
B23: chr19:37063429:37063430:+_ENSMUSG00000040565_ENSMUST00000099494|mus_mus|FALSE|FALSE (ssRNA)
RNA: GGGAGUUCUACAGUCCGACGAUCCAUAGCAUCCCAAAGAUGUGGCAACUUCACUGCCAUUUCAGCACCAAAAUGCUUCACUAUAGUUGUUAAGGCAAAUUCAGCUCCUCUCCGCUGUACCAGGUAAGGCUUCUGACCCUCAUCCAACAGAGGAUUGAGCAUCA

Each binder was assayed against T1, UNK ZnF1-3 (assay: nsRBNS (natural sequence RNA bind-n-seq); RBNS binding buffer (assumed for nsRBNS): 25 mM Tris pH 7.5, 150 mM KCl, 3 mM MgCl2, 0.01% Triton X-100, 500 ug/ml BSA, 20 U/ml SUPERase-In, 4 C; UNK is unkempt and MSI1 is Musashi-1; names of the RNAs are library labels; protein concentration not given here; high values mean tight binding).

Q: For B1, which binding signal is on record?
A: 0.7 enrichment R

Q: How did the binding signal turn out when B2 was run?
A: 1.07 enrichment R

Q: For B3, which binding signal is on record?
A: 0.685 enrichment R

Q: Which binding signal does the source give for B4 here?
A: 4.1 enrichment R

Q: B5 was tested. Which binding signal did it give?
A: 1.33 enrichment R

Q: Which binding signal does the source give for B6 here?
A: 1.36 enrichment R

Q: With B7 as the binder, how does the binding signal read?
A: 1.3 enrichment R

Q: How did the binding signal turn out when B8 was run?
A: 3.76 enrichment R

Q: With B9 as the binder, how does the binding signal read?
A: 0.545 enrichment R

Q: For B10, which binding signal is on record?
A: 0.378 enrichment R

Q: With B11 as the binder, how does the binding signal read?
A: 1 enrichment R

Q: For B12, which binding signal is on record?
A: 0.826 enrichment R

Q: For B13, which binding signal is on record?
A: 1.67 enrichment R

Q: How did the binding signal turn out when B14 was run?
A: 1.33 enrichment R

Q: With B15 as the binder, how does the binding signal read?
A: 1.04 enrichment R

Q: How did the binding signal turn out when B16 was run?
A: 0.174 enrichment R

Q: How did the binding signal turn out when B17 was run?
A: 0.524 enrichment R

Q: Which binding signal does the source give for B18 here?
A: 2.28 enrichment R

Q: How did the binding signal turn out when B19 was run?
A: 5.35 enrichment R

Q: Which binding signal does the source give for B20 here?
A: 5.15 enrichment R

Q: For B21, which binding signal is on record?
A: 1.26 enrichment R

Q: With B22 as the binder, how does the binding signal read?
A: 1.97 enrichment R

Q: For B23, which binding signal is on record?
A: 0.992 enrichment R
